Results reported in PubChem BioAssay AID620 (Sanford-Burnham Center for Chemical Genomics, 2007).
Hit rate of the full screen: of about 87,000 compounds, about 360 (0.41%) were called active. Rule as the data show it: active = cytotoxicity above about 50%; inactive = the rest. For the sample, actives were picked, then their nearest neighbours and some compounds at random.

test: HT1080 cell viability loss – fluorescence readout (AID 620); conditions: at 10 µM, stronger effect = higher value;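 also: cells exposed to compound overnight then 4 h with Alamar Blue; 0% = vehicle DMSO and 100% = killing control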

Structure (SMILES) | cytotoxicity
CC(=O)Nc1cc(-c2ccc(Cl)cc2)nn1-c1ccccc1 | 1.4% (inactive)
Cn1c(SCc2ccccc2Cl)nc2ccccc21 | 30.7% (inactive)
Cc1cc(C(=O)CSc2nnc(-c3ccccc3F)o2)c(C)n1Cc1cccs1 | -6.5% (inactive)
COc1ccc2nc(-n3c(C)ccc3C)sc2c1 | -1.1% (inactive)
Cc1cccc(N2CCN(C(=O)c3ccc(CS(=O)(=O)c4ccccc4C)o3)CC2C)c1 (centres undefined) | 51.2% (active)
CC1=CC(=O)C=C(C)C1=NOS(=O)(=O)c1ccccc1 | 51.3% (active)
CCOCC(=O)Nc1nnc(COc2ccc(Cl)cc2)s1 | 17.8% (inactive)
CCOCCCNC(=O)c1ccc(OC)cc1 | -2.5% (inactive)
COc1cc2c(cc1OC)C1Cc3ccc(OC)c(OC)c3CN1CC2 (centres undefined) | -0.8% (inactive)
Cc1noc(/C=C/c2ccco2)c1S(=O)(=O)N1CCC(C(=O)N(C)Cc2ccccc2)CC1 | -4.4% (inactive)
CCOc1ccc(-c2cc(C(=O)O)c3ccccc3n2)cc1 | 23.3% (inactive)
COc1ccccc1CNC(=O)C(=O)NCC1CCCO1 (centres undefined) | 0.9% (inactive)
COc1cccc(Oc2cn[nH]c2-c2ccc(OC)cc2O)c1 | 19.1% (inactive)
COc1ccc(C2=Nn3c(nnc3-c3ccccc3OC)SC2)cc1OC | 56.1% (active)
CCOC(=O)N1CCN(c2c(N3CCN(c4ccccn4)CC3)c(=O)c2=O)CC1 | -3% (inactive)
COc1ccc(C(C)=O)cc1COC(=O)c1c(C)noc1C | 14% (inactive)
COc1ccc(CNC(=O)Nc2ccc(C)cc2)cc1 | -2.8% (inactive)
Cn1cnc([N+](=O)[O-])c1NC(C)(C)C | 8.7% (inactive)
CCOC(=O)C1CCN(C(=O)CCCN2C(=O)c3ccccc3C2=O)CC1 | 5% (inactive)
Cc1c(C(=O)OC2CCCCC2)[nH]c2c1C(=O)CC(C)(C)C2 | -1.3% (inactive)
O=C(N1CCOCC1)N1CCN(c2ccccn2)CC1 | 6.2% (inactive)
Cc1ccc(SC(C)C(=O)Nc2ccncc2)cc1 (centres undefined) | -1.4% (inactive)
Cc1ccccc1-n1cnc2cc(NCc3cccs3)ccc21 | 33.7% (inactive)

Structure (SMILES) | cytotoxicity
CCCCCCn1c2c(c(=N)c3c1CCC3)CCC2 | 12.4% (inactive)
CCOC(=O)Cn1c(=O)oc2cc(S(=O)(=O)N3CCN(c4ccccn4)CC3)ccc21 | -4.7% (inactive)
N#CC(c1ccc(Cl)cc1)c1ccc2c(C(F)(F)F)cc(C(F)(F)F)nc2n1 (centres undefined) | 51.3% (active)
COC(=O)CN(Cc1ccco1)S(=O)(=O)c1ccccc1 | 1.2% (inactive)
O=C(OC1CCS(=O)(=O)c2sccc21)c1ccccc1 (centres undefined) | -6.9% (inactive)
CN1C(=O)CC(Sc2ncccc2C(=O)O)C1=O (centres undefined) | 1.8% (inactive)
O=C1C(Cl)=C(Nc2ccccc2O)C(=O)N1c1ccccc1 | -3.8% (inactive)
Cn1c(=O)[nH]c(=O)c2c1nc1n2CCCS1 | 35.1% (inactive)
O=S(=O)(c1ccccc1C(F)(F)F)N1CCC(n2cnc3ccccc32)CC1 | -0.9% (inactive)
COc1ccc(/C=C2\CCc3ccccc3C2=O)cc1Cn1cccn1 | -6.8% (inactive)
COc1ccc(C(=O)C(CN2CCOCC2)c2ccccc2)cc1F (centres undefined) | 25.3% (inactive)
CCSc1nnc(NC(=O)CSc2nccn2-c2cccc(C)c2C)s1 | -8.3% (inactive)
CCC(C)(C)n1c(=O)[nH]c2c(c1=O)CCC2 | 25.2% (inactive)
Cc1ccccc1-n1c(SCC(=O)N2CCOCC2)nc(O)cc1=O | 3.4% (inactive)
CC1=C(C(=O)OCc2ccccc2)C(c2ccccc2OC(=O)c2ccc(I)cc2)NC(=O)N1CCCC(=O)O (centres undefined) | -5.3% (inactive)
Cc1ccc(S(=O)(=O)Nc2ccnc3ccccc23)cc1 | 5.4% (inactive)
Cc1ccc2c(C)c(C(=O)Nc3nnc(C)s3)oc2c1 | 1.1% (inactive)
Cc1oc2c(c1C(=O)c1ccccc1)C(=O)C(=O)c1ccccc1-2 | 107% (active)
CCS(=O)(=O)n1nc(-c2ccc(Cl)cc2)nc1N | 0.1% (inactive)
Cc1ccccc1NC(=O)c1cccc2nccnc12 | -4.6% (inactive)
O=C(c1cc2ccccc2oc1=O)N(Cc1cccs1)C1CCS(=O)(=O)C1 (centres undefined) | 3.4% (inactive)
Cc1ccc(NC(=O)CN2CCCCCC2)c(Br)c1 | -14.9% (inactive)
O=C(O)c1ccccc1C(=O)N1CCN(c2cccc(Cl)c2)CC1 | 8.7% (inactive)

Structure (SMILES) | cytotoxicity
O=C(COC(=O)c1cnccn1)NCCc1ccccc1 | -15.3% (inactive)
CC(C)=CCC/C(C)=C/CC(C)(C)CNCCN1CCNCC1 | 56.1% (active)
CCC(=O)NCC(c1cccs1)N1CCOCC1 (centres undefined) | -3.1% (inactive)
Cc1cc(NC(=O)CSc2nnc(-c3cccnc3)n2C)no1 | -4.9% (inactive)
COc1cc(OC)cc(-n2nnnc2SCC(=O)N2CCCC2)c1 | -5.2% (inactive)
CC(/C=N/NC(=O)c1n[nH]c2c1CCC2)=C\c1ccccc1 | 71.7% (active)
O=S(=O)(Nc1cccnc1)c1cccc(C(F)(F)F)c1 | 2.9% (inactive)
CC(=O)Nc1ccc(S(=O)(=O)N2CCCc3ccccc32)cc1 | 23.1% (inactive)
Cc1nn(-c2ccccc2)c(N2CCCC2)c1/C=N/n1cnc2scc(-c3ccccc3)c2c1=O | -0.7% (inactive)
COc1ccc(-c2cc(C(F)(F)F)nc(S(C)(=O)=O)n2)cc1OC | 10.4% (inactive)
C=CS(=O)(=O)c1ccc(Oc2ccc(S(=O)(=O)C=C)cc2)cc1 | 76.4% (active)
Cc1ccc(NC(=O)CN2CC(C)SC2=NC2CCCCC2)cc1 (centres undefined) | 87% (active)
COc1cc(C(=O)Nc2nc3ccccc3s2)ccc1OCc1c(C)noc1C | -13% (inactive)
O=C(NC1CC1)c1sccc1-n1cccc1 | 4% (inactive)
CCOC(=O)c1[nH]c(C)c(C(=O)N2CCc3ccccc32)c1C | 57.9% (active)
CCOC(=O)c1[nH]c(C)c(C(=O)OCC(=O)N2CCc3ccccc32)c1C | 6.7% (inactive)
COc1ccc(C2CC(=O)N3C(=C2C#N)SCC3(O)c2ccccc2)cc1 (centres undefined) | 5.5% (inactive)
CCOC(=O)c1[nH]c(C)c(C(=O)Nc2ccccc2C)c1C | 61.8% (active)
Cc1occc1C(=O)Nc1ccc2c(c1)CCC2 | 12.8% (inactive)
Cc1ccc2[nH]c(-c3ccccc3)cc(=O)c2c1 | 71.1% (active)
Cc1cc(=O)c2ccccc2[nH]1 | 26.5% (inactive)
CCN(CC)S(=O)(=O)c1cccc(-c2nnc(SCC(=O)NC3CCCC3)n2N)c1 | -9.2% (inactive)
Cc1ccc(NC(=O)Cn2nnc(-c3ccccc3NC(=O)c3cccs3)n2)cc1 | 61.8% (active)
